Measured values as given in PubChem BioAssay (NCI).
About 79,000 compounds went through this panel and 15% of them were active in at least one assay; those are over-represented in the sample as a whole. Active and inactive are the calls of the source. Rule as the data show it: active = growth inhibition above about 70%; inactive = the rest.

Experiments:
[1] = NCI Yeast Anticancer Drug Screen. Data for the rad52 strain (AID 147);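 also: 0% = growth of vehicle-treated control cultures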; conditions: S. cerevisiae rad52 mutant growth inhibition, active compounds read high
Method in brief: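 Screen used a yeast mutant impaired in DNA repair. After compound exposure, growth was measured. Values reflect inhibition compared with vehicle-treated cells.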

[2] = NCI Yeast Anticancer Drug Screen. Data for the wt1 strain (AID 149);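 also: 0% = growth of vehicle-treated wt1 cultures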; conditions: S. cerevisiae wt1 strain (SPY 50644) growth inhibition, active compounds read high
Method in brief: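 The wt1 strain was treated with compounds, and growth was compared with vehicle-treated cultures to give inhibition.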

[3] = NCI Yeast Anticancer Drug Screen. Data for the rad50EPP+ strain (AID 151);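 also: 0% = growth of vehicle-treated control cultures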; conditions: S. cerevisiae rad50 mutant strain, active compounds read high
Method in brief: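 Exposing the rad50EPP+ strain to each compound, growth was compared with vehicle-only cultures to give inhibition.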

[4] = NCI Yeast Anticancer Drug Screen. Data for the mgt1 strain (AID 153); conditions: S. cerevisiae mgt1 mutant growth inhibition, active compounds read high
Method in brief: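 Genetically defined yeast (mgt1) treated with compound; inhibition of growth expressed against vehicle-treated controls.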

[5] = NCI Yeast Anticancer Drug Screen. Data for the rad50 strain (AID 155);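 also: 0% = growth of vehicle-only cultures of the same strain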; conditions: S. cerevisiae rad50 strain growth inhibition, active compounds read high
Method in brief: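 Cells are treated with compound, grown, and their growth is then scored against vehicle-only cultures of the same repair-deficient yeast strain.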

[6] = NCI Yeast Anticancer Drug Screen. Data for the mec2-1 strain (AID 157); conditions: S. cerevisiae mec2-1 strain, active compounds read high
Method in brief: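 Readout is yeast growth inhibition, normalised to vehicle-treated controls, in the mec2-1 strain exposed to compound.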

[7] = NCI Yeast Anticancer Drug Screen. Data for the rad14 strain (AID 159);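 also: 0% = growth of vehicle-treated control cultures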; conditions: S. cerevisiae rad14 strain growth inhibition, active compounds read high
Method in brief: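 Readout: yeast growth inhibition, referenced to vehicle-only cultures. Strain bears a defined alteration in DNA damage repair.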

[8] = NCI Yeast Anticancer Drug Screen. Data for the sgs1 mgt1 strain (AID 161);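 also: 0% = growth of cultures given vehicle only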; conditions: S. cerevisiae sgs1 mgt1 strain, active compounds read high
Method in brief: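 Growth of a repair-deficient yeast mutant was monitored after compound treatment and expressed as inhibition relative to vehicle-treated cultures.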

[9] = NCI Yeast Anticancer Drug Screen. Data for the CLN2oe strain (AID 163);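 also: 0% = growth of vehicle-only control cultures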; conditions: S. cerevisiae CLN2oe strain, active compounds read high
Method in brief: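 Values reflect how much compound exposure reduced yeast growth, referenced to vehicle-exposed cells. Assay organism is a strain with a defined genetic change affecting cell-cycle control.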

[10] = NCI Yeast Anticancer Drug Screen. Data for the cln2 rad14 strain (AID 165);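 also: 0% = growth equal to vehicle treated cultures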; conditions: S. cerevisiae cln2 rad14 strain, active compounds read high
Method in brief: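 Relative to vehicle controls, growth inhibition of compound-treated cln2 rad14 yeast was recorded.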

[11] = NCI Yeast Anticancer Drug Screen. Data for the bub3 strain (AID 167); conditions: S. cerevisiae bub3 mutant strain, active compounds read high
Method in brief: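 Part of a panel of yeast mutants defective in DNA damage repair or cell cycle regulation. Each strain is grown with compound, and inhibition is calculated relative to solvent-treated cultures.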

[12] = NCI Yeast Anticancer Drug Screen. Data for the wt2 strain (AID 169);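 also: 0% = growth of vehicle-treated yeast cultures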; conditions: S. cerevisiae wt2 strain growth inhibition, active compounds read high
Method in brief: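 Values express reduction in yeast growth under compound treatment, referenced to vehicle-treated cells.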

[13] = NCI Yeast Anticancer Drug Screen. Data for the mlh1 strain (AID 171);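 also: 0% = growth of vehicle-treated control cultures of the same strain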; conditions: S. cerevisiae mlh1 strain growth inhibition, active compounds read high
Method in brief: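 Steps: expose the defined-mutant yeast strain to compound; expose a parallel culture to vehicle; measure growth; express compound effect as inhibition relative to the vehicle culture.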

[14] = NCI Yeast Anticancer Drug Screen. Data for the sgs1 strain (AID 173);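 also: 0% = growth of vehicle-only control cultures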; conditions: S. cerevisiae sgs1 mutant, active compounds read high
Method in brief: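 Treat defined-mutant yeast with compound; measure growth; calculate inhibition relative to vehicle-treated cells.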

[15] = NCI Yeast Anticancer Drug Screen. Data for the mlh1 rad18 strain (AID 175); conditions: S. cerevisiae mlh1 rad18 strain growth inhibition, active compounds read high
Method in brief: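 Test agents were incubated with a yeast strain of defined genotype (DNA damage repair defect). Inhibition of growth was derived by comparison with vehicle-exposed cultures.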

[16] = NCI Yeast Anticancer Drug Screen. Data for the rad18 strain (AID 177); conditions: S. cerevisiae rad18 mutant growth inhibition, active compounds read high
Method in brief: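 A genetically defined yeast mutant impaired in DNA damage repair was treated with test compounds, then its growth was measured against cultures receiving vehicle alone.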

[17] = at 5.0 µM (retest, dose inferred, filed as 0.5)
[18] = at 50.0 µM (retest, dose inferred, filed as 5.0)

Measured: growth inhibition

NNC(=S)Nc1cccc2ccccc12
active: [6]; [18] 78%
inactive: [1]; at 1.2 µM -10% | [1]; at 3.7 µM -35% | [1]; at 11.0 µM -29% | [1]; at 33.0 µM 8% | [1]; at 100.0 µM 20% | [2]; at 1.2 µM -21% | [2]; at 3.7 µM -17% | [2]; at 11.0 µM -24% | [2]; at 33.0 µM -7% | [2]; at 100.0 µM 7% | [3]; at 1.2 µM -48% | [3]; at 3.7 µM -52% | [3]; at 11.0 µM -54% | [3]; at 33.0 µM -45% | [3]; at 100.0 µM 4% | [4]; at 1.2 µM -16% | [4]; at 3.7 µM -45% | [4]; at 11.0 µM -23% | [4]; at 33.0 µM -7% | [4]; at 100.0 µM 60% | [5]; at 1.2 µM -31% | [5]; at 3.7 µM -26% | [5]; [17] 45% | [5]; at 11.0 µM -31% | [5]; at 33.0 µM -6% | [5]; [18] 35% | [5]; at 50.0 µM 23.6% | [5]; at 100.0 µM 43% | [6]; at 1.2 µM -16% | [6]; at 3.7 µM -41% | [6]; [17] 60% | [6]; at 11.0 µM -20% | [6]; at 33.0 µM -9% | [6]; at 50.0 µM 23.8% | [6]; at 100.0 µM 12% | [7]; at 1.2 µM -14% | [7]; at 3.7 µM -33% | [7]; at 11.0 µM -50% | [7]; at 33.0 µM -32% | [7]; at 100.0 µM 28% | [8]; [17] -11% | [8]; [18] 54% | [9]; at 1.2 µM 5% | [9]; at 3.7 µM -3% | [9]; at 11.0 µM 2% | [9]; at 33.0 µM 3% | [9]; at 100.0 µM 27% | [10]; [17] 31% | [10]; [18] 67% | [11]; at 1.2 µM -6% | [11]; at 3.7 µM -9% | [11]; [17] 36% | [11]; at 11.0 µM -15% | [11]; at 33.0 µM 13% | [11]; [18] 59% | [11]; at 100.0 µM 55% | [12]; at 1.2 µM -40% | [12]; at 3.7 µM -36% | [12]; at 11.0 µM -33% | [12]; at 33.0 µM -16% | [12]; at 100.0 µM 17% | [13]; at 1.2 µM -37% | [13]; at 3.7 µM -38% | [13]; at 11.0 µM -29% | [13]; at 33.0 µM -13% | [13]; at 100.0 µM 48% | [14]; at 1.2 µM -14% | [14]; at 3.7 µM -33% | [14]; at 11.0 µM -19% | [14]; at 33.0 µM -8% | [14]; at 100.0 µM 37% | [15]; [17] 40% | [15]; [18] 62% | [15]; at 50.0 µM 49.2% | [16]; at 1.2 µM -32% | [16]; at 3.7 µM -39% | [16]; at 11.0 µM -21% | [16]; at 33.0 µM 2% | [16]; at 100.0 µM 18%
